Test results published in PubChem BioAssay.
Calls of active or inactive are those of the source. No stated cut-off is given here; in the data, active means inhibition above about 33%; inactive means the rest.

Assay: compounds suppressing VP16-driven luciferase signal – cell-based, luminescence, high throughput, counter-screen for LRH-1 inverse agonist project (AID 651615)
Conditions: Gal4-VP16 luciferase reporter cells, at 3.6 µM, active compounds read high

**Q.** For `CC(O)(c1cccnc1)c1nc(-c2cccc(C#N)c2)cs1` (stereo not given), which inhibition is on record?
**A.** 7.33% (inactive)

**Q.** Which inhibition does the source give for `Cc1ccc(NC(=O)CSc2sc3c(O)cc(=O)[nH]c3c2C#N)c(F)c1` here?
**A.** -9.48% (inactive)

**Q.** For `COc1ccc(Oc2ccccc2/C=N/O)cc1`, which inhibition is on record?
**A.** 42.5% (active)

**Q.** Which inhibition does the source give for `Cc1nc2ccccc2n1/N=C/c1ccc([N+](=O)[O-])o1` here?
**A.** 15% (inactive)

**Q.** Which inhibition does the source give for `CCCCCOc1ccc(NC(=O)CSc2cccc3cccnc23)cc1` here?
**A.** -9.81% (inactive)

**Q.** Which inhibition does the source give for `c1cncc(-c2nc(N3CCCCCC3)c3ccccc3n2)c1` here?
**A.** 10.4% (inactive)

**Q.** Which inhibition does the source give for `O=C(CC1C(=O)NCCN1C(=S)Nc1ccccc1)Nc1ccc2c(c1)OCCO2` (stereo not given) here?
**A.** -25.2% (inactive)

**Q.** With `COc1ccc(-c2sc(C(=O)c3ccc(Cl)cc3Cl)cc2CC(=O)O)cc1` as the molecule, how does the inhibition read?
**A.** -5.16% (inactive)

**Q.** With `Cc1c(C)c2ccc(OCC(=O)N3CCN(C(=O)C4COc5ccccc5O4)CC3)cc2oc1=O` (stereo not given) as the molecule, how does the inhibition read?
**A.** -17.1% (inactive)

**Q.** With `O=C(CNc1cccc2ccccc12)N/N=C/c1ccc([N+](=O)[O-])o1` as the molecule, how does the inhibition read?
**A.** 39.9% (active)

**Q.** Which inhibition does the source give for `COc1ccc(OCc2nnc3n2N=C(c2ccc(C)cc2)CS3)cc1` here?
**A.** -1.91% (inactive)

**Q.** Which inhibition does the source give for `CN1CCN(/N=C/c2nc(-c3cccc([N+](=O)[O-])c3)n3ccccc23)CC1` here?
**A.** 3.29% (inactive)

**Q.** With `Cc1cc(Cl)ccc1NC(=O)CN1C(=O)C(=O)N(C2CCCC2)C1=O` as the molecule, how does the inhibition read?
**A.** 1.38% (inactive)

**Q.** Which inhibition does the source give for `COc1cccc(-c2nc(NCC3CCCO3)c3ccccc3n2)c1O` (stereo not given) here?
**A.** -15.4% (inactive)

**Q.** With `COc1cc(C(=O)Nc2ccccc2C2COC(=O)C2=N)cc(OC)c1OC` (stereo not given) as the molecule, how does the inhibition read?
**A.** -1.69% (inactive)

**Q.** Which inhibition does the source give for `O=C(Nc1ccc(N2CCN(Cc3ccccc3F)CC2)cc1)c1ccc([N+](=O)[O-])o1` here?
**A.** 32.6% (active)

**Q.** With `O=C(Nc1ccc(Cc2ccncc2)cc1)c1cccc([N+](=O)[O-])c1` as the molecule, how does the inhibition read?
**A.** 0.73% (inactive)

**Q.** With `CC(=O)Nc1ccc(-c2c(C)cc3oc(=O)cc(-c4ccccc4)c3c2C)cc1` as the molecule, how does the inhibition read?
**A.** -2.96% (inactive)

**Q.** Which inhibition does the source give for `O=C(Nc1c(Cl)ccc2nsnc12)c1ccc([N+](=O)[O-])o1` here?
**A.** -11.9% (inactive)

**Q.** With `CC1(C(=O)NCc2ccco2)Cc2c(-c3ccccc3)ccnc2O1` (stereo not given) as the molecule, how does the inhibition read?
**A.** 26.6% (inactive)

**Q.** With `COc1cc2cc(C(=O)NC(C)c3cccc4ccccc34)c(N)nc2cc1OC` (stereo not given) as the molecule, how does the inhibition read?
**A.** 23.9% (inactive)

**Q.** For `O=Cc1ccc(N2CCCCCC2)cc1`, which inhibition is on record?
**A.** -13.3% (inactive)

**Q.** Which inhibition does the source give for `CCN(Cc1ccccc1)c1ccc(/C=N/N2CCOCC2)cc1` here?
**A.** -9.02% (inactive)

**Q.** For `COc1ccc(CC(NC(C)=O)C(=O)NC2CCN(c3nnnn3-c3ccccc3)CC2)cc1` (stereo not given), which inhibition is on record?
**A.** 2.12% (inactive)

**Q.** Which inhibition does the source give for `Cc1cc(SC#N)cc(C)c1NC(=O)CCl` here?
**A.** -31.6% (inactive)

**Q.** For `CC1CCCC(C)N1C(=O)COC(=O)Cc1ccc(F)cc1` (stereo not given), which inhibition is on record?
**A.** 3.23% (inactive)

**Q.** Which inhibition does the source give for `COC(=O)c1cc2c(-c3ccccc3)cc3ccccn3c-2c1C(=O)OC` here?
**A.** 0.7% (inactive)

**Q.** For `O=C(Nc1ccc2oc(-c3ccncc3)nc2c1)c1ccc([N+](=O)[O-])o1`, which inhibition is on record?
**A.** -13.7% (inactive)

**Q.** With `CC(C)=NOc1cc(NC(=O)CCl)cc([N+](=O)[O-])c1` as the molecule, how does the inhibition read?
**A.** 13% (inactive)

**Q.** With `NC(=S)N/N=C/c1ccc(-n2nncc2-c2ccc(Cl)cc2)cc1` as the molecule, how does the inhibition read?
**A.** 6.68% (inactive)

**Q.** Which inhibition does the source give for `COc1ccc(NC(=O)CN2C(=O)C(C)SC(C)C2=O)c(OC)c1` (stereo not given) here?
**A.** 11.3% (inactive)

**Q.** For `CC(=O)Nc1ccc(NC(=O)CSc2nnnn2C2CCCCC2)cc1`, which inhibition is on record?
**A.** -1.05% (inactive)

**Q.** With `CCOc1cc2c(cc1OCC)C(c1ccc(OC)cc1)N(c1ccccc1)C(=O)C2` (stereo not given) as the molecule, how does the inhibition read?
**A.** -4.52% (inactive)

**Q.** Which inhibition does the source give for `O=C(N/N=C/c1ccc([N+](=O)[O-])o1)c1ccccc1-n1cccc1` here?
**A.** 0.97% (inactive)

**Q.** With `Cc1c(NC(=O)C(C)OC(=O)c2ccc([N+](=O)[O-])s2)c(=O)n(-c2ccccc2)n1C` (stereo not given) as the molecule, how does the inhibition read?
**A.** -10.5% (inactive)

**Q.** For `Cc1cc(C)c(C(N)=O)c(Nc2cccc3ccccc23)n1`, which inhibition is on record?
**A.** -17.9% (inactive)

**Q.** Which inhibition does the source give for `Cc1onc(-c2c(F)cccc2Cl)c1C(=O)Nc1cccc2nsnc12` here?
**A.** 27.2% (inactive)

**Q.** For `Oc1[nH]c2ccccc2c1N=NC(=S)N1CCOCC1`, which inhibition is on record?
**A.** 55.2% (active)

**Q.** Which inhibition does the source give for `COc1ccc(S(=O)(=O)N2CCCCC2)cc1NC(=O)c1ccc([N+](=O)[O-])o1` here?
**A.** 18.6% (inactive)

**Q.** For `O=C(CSc1ccccn1)Nc1nonc1[N+](=O)[O-]`, which inhibition is on record?
**A.** -15.1% (inactive)
